Compound activity deposited in PubChem BioAssay by National Center for Advancing Translational Sciences (NCATS).
Pf growth 96h: Primary qHTS for delayed death inhibitors of the malarial parasite plastid, 96 hour incubation. P. falciparum luciferase reporter growth, 96 h. Potency, µM (series often up to 28.7 µM), inactives show at the highest dose activity change, negative = inhibition, most hits filed as inhibitors. 320,000 compounds, 6.9% hits; note: potency is the fitted concentration of half-maximal effect; % is set by controls: 0 for no effect and ±100 for the full control effect
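Readout is luminescence from an integrated firefly luciferase in P. falciparum. Red cells, 2% hematocrit and 0.05% parasitemia final, were cultured with compound through two parasite generations (96 hours) at 37 C, 5% CO2.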
LmPK inhibitor: qHTS Assay for Inhibitors of Leishmania Mexicana Pyruvate Kinase (LmPK). Q27686. purified LmPK, Kinase-Glo ATP luminescence, 1 h. Potency, µM (titrated, usually from 57.5 µM), for the others: at the highest dose activity change, negative = inhibition, hits mostly inhibitors. 290,000 compounds, 0.37% hits; note: potency is the fitted concentration of half-maximal effect; % is set by controls: 0 for no effect and ±100 for the full control effect
Target sequence (Q27686 whole entry, looked up): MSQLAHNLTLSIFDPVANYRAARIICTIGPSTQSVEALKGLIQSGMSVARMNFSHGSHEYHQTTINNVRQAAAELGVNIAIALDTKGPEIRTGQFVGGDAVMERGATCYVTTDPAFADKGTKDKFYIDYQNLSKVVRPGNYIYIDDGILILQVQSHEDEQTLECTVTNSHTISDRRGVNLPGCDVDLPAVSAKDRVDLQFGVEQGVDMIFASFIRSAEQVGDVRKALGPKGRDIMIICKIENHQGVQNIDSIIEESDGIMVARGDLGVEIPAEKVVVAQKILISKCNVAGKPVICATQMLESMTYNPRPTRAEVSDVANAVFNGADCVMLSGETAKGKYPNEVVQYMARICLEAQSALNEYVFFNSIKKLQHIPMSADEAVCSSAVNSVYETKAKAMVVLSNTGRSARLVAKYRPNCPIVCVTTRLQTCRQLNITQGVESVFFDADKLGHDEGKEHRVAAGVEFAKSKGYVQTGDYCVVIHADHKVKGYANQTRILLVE
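Pyruvate kinase activity monitored as ATP production (luciferase luminescence). Conditions: 0.1 nM enzyme, 0.5 mM PEP, 0.1 mM ADP, 1 h, RT; normalized against uninhibited and no-enzyme wells.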
CHX counter: Cycloheximide Counterscreen for Small Molecule Inhibitors of Shiga Toxin; cell reporter, cycloheximide protein synthesis inhibition counterscreen; max response, %; AID 2314, 2010; 300,000 compounds, 12% hits; in the data active = max response mostly above about 13%, no sharp cut-off; inactive = mostly below about 14%; note: read at 38.3 µM for the half of the compounds with a filed dose; 0% is about no effect
Pf growth 48h: Primary qHTS for delayed death inhibitors of the malarial parasite plastid, 48 hour incubation; P. falciparum luciferase growth in erythrocytes, 48 h; Potency, µM (highest dose often 28.7 µM), inactives show at the highest dose activity change, negative = inhibition, hits mostly inhibitors; 310,000 compounds, 5.9% hits; AID 504832, 2011; note: potency is the fitted concentration of half-maximal effect; % is set by controls: 0 for no effect and ±100 for the full control effect
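Here the parasites carry a stable luciferase gene and grow inside erythrocytes in Albumax-based RPMI medium with compound for one erythrocytic cycle. Activity is scored as loss of luminescent signal.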
Shiga inhibitor: A qHTS for Small Molecule Inhibitors of Shiga Toxin; Vero cells, Shiga toxin protein synthesis inhibition reporter; inhibition, % at 38.7 µM; 290,000 compounds, 9.2% hits; in the data active = inhibition mostly above about 28%, no sharp cut-off; inactive = mostly below about 43%; note: 0% is about no effect
Active calls of the source: *; ? = inconclusive; nt = no result given; [ ] = remark or other dose. In the library only some 22% were active in any assay of this set; here they are far more common. Unless noted, calls come from the whole dose curve; as a rule, active = well fitted inhibition curve with a large enough effect; inconclusive = small, poorly fitted or top-dose-only effect, or another doubt; inactive = no such curve, though single readings can be large or run the other way.

SMILES	Pf growth 96h	LmPK inhibitor	CHX counter	Pf growth 48h	Shiga inhibitor
Cc1nc(NC(=O)c2ccncc2)sc1C(=O)N(C)C	?	1%	10	22%	-12
O=C1C=C(c2cnc3ccccc3c2)C[C@@H](c2ccc3c(c2)OCO3)C1	-18%	nt	nt	29%	nt
CCOc1ccc(N(C)S(=O)(=O)c2ccc3[nH]cc(C(=O)NCC4CCCO4)c(=O)c3c2)cc1 (configuration not stated)	?	1%	1	13µM*	-7
O=C(COC(=O)c1cc(-c2ccccn2)nc2ccccc12)Nc1ncc(C(F)(F)F)cc1Cl	148%	5%	6	66%	17
Cc1ccc(N=Cc2nc(-c3ccc(C)cc3)oc2O)cc1	-16%	-1%	27*	37%	97*
Cc1ccc(C(=O)/C=C/c2ccccc2[N+](=O)[O-])cc1	68%	-3%	28*	?	39
Cc1ccc(-c2nc(C#N)c(N3CCCCC3)o2)cc1	-20%	1%	2	nt	22
Cc1cnccc1CNC(=O)C1CCC(=O)N(Cc2ccc(Cl)cc2)C1 (configuration not stated)	8%	1%	-6	7%	1
CC(C)C[C@H](NC(=O)OC(C)(C)C)C(=O)N[C@@H](CO)[C@H](O)[C@@H]1C[C@@H]1C(=O)NC1CC1	?	0%	-1	23%	-4
CCOC(=O)Cc1cc(-c2ccc(F)cc2)nc2ccc3ccccc3c12	?	2%	6	24%	10
Cc1ccc(OCC(=O)NCCNC(=O)c2ccccn2)cc1	24%	2%	-2	32%	-10
CNC(=O)CNC(=O)Nc1ccc(Cl)c(Cl)c1	41%	1%	-3	-3%	6
CN(Cc1nccn1C)C(=O)CCc1nnc(CCC2CCCCC2)o1	-1%	-10%	8	-3%	44
Cc1cccc(NC(=O)Cc2c(F)cccc2Cl)n1	?	-1%	28*	89%	112*
Cc1ccc(CNC(=O)CSCc2cccc(F)c2)cc1	0%	0%[11.5 µM]	46*	86%	65
COc1cccc(C(=O)NNC(=S)NC2CCCCC2)c1	?	3%	42*	184%	47*
CCn1c(SCc2nc3ccccc3[nH]2)nnc1-c1cccs1	-27%	3%	2	0%	-7
CC(C)CC1=NN(C(=O)c2ccco2)C(O)(C(F)(F)F)C1 (configuration not stated)	56%	-6%	3	52%	30
Cn1c(=O)c2c(nc(NCc3ccc4c(c3)OCO4)n2Cc2ccc(F)cc2)n(C)c1=O	13µM*	2%	-2	12µM*	-11
COCCCNC(=O)c1ccc(S(=O)(=O)c2ccc(Cl)cc2)c(NC(C)=O)c1	-8%	-5%	-6	-1%[0.00184 µM]	-2
CC(=O)Oc1oc(-c2ccccc2)nc1/C=N/c1ccccn1	?	?	47*	117%	87*
Nc1nonc1-c1nc2ccccc2n1CC(=O)N/N=C/c1ccc(-c2cccc(C(=O)O)c2)o1	0%	1%	34*	4%	70*
Cc1cccc(N=Nc2ccc(N(C)C)cc2)c1	148%	1%	43*	208%	126*
CC(=O)N1CCc2cc(NC(=O)c3ccc(C)cc3)ccc21	nt	-6%	34*	14%	47*
COc1ccc(C)cc1NCc1cc(=O)oc2cc(-c3ccccc3)c(O)cc12	1µM*	2%	11	1.5µM*	26
SMILES	Pf growth 96h	LmPK inhibitor	CHX counter	Pf growth 48h	Shiga inhibitor
Cc1nc(-c2ccc(C(=O)N3CCCC3)cc2)cs1	-14%	?	37*	235%	132*
O=C(Cc1ccccc1)Nc1sc2c(c1C(=O)Nc1cccc(Cl)c1)CCCC2	nt	nt	16	nt	20
CC(=O)Nc1cccc(NC(=O)Nc2ccc(C(C)=O)cc2)c1	nt	1%	-1	44%	68
COc1ccccc1C/C(N)=N/OC(=O)c1ccc2c(c1)OCO2	-2%	0%	44*	?	105*
COC(=O)[C@H]1Cc2c([nH]c3ccccc23)[C@H](c2ccccc2)N1	3%	0%	-2	-7%	3
COc1ccc(C2CC(c3ccccc3)Oc3ccc(OC)cc32)cc1 (configuration not stated)	nt	nt	9	nt	3
CCN(CC)S(=O)(=O)c1ccc(N2CCCC2)c(NC(=O)c2ccncc2)c1	-1%	-2%	-1	6%	-15
Cc1cc(N2CCCCC2)nc(NCc2ccccc2)n1	2.9µM*	1%	1	3.3µM*	10
Nc1nc(SCc2ccc(Br)cc2)n[nH]1	7%	-12%	27*	43%	53*
NCCCC[C@@H](C(=O)N1CCNCC1)n1cc([C@@H](N)CO)nn1	61%	-3%	1	55%	-6
CCOC(=O)CNC(=O)CSc1nnc(-c2ccco2)n1N	?	0%	6	23%	-9
O=C(CCNC(=O)c1ccc(Br)cc1)NCCCN1CCCC1=O	19%	nt	nt	-6%	nt
CCOc1ccc(C(=O)CSc2nnc(N)s2)cc1	-18%	-9%	30	56%	73*
O=C(NCCCN1CCN(c2cccc(Cl)c2)CC1)c1nc(-c2ccncc2)no1	5%	-1%	-2	6.6µM*	0
O=c1cc(CS(=O)(=O)c2ccccc2)nc(-c2ccncc2)[nH]1	?	3%	-3	12µM*	-6
CN(C)C(CNC(=O)CCNC(=O)c1ccc(Cl)cc1)c1ccco1 (configuration not stated)	2%	nt	nt	16%	nt
Cc1ccn(CCNC(=O)C2CCC(=O)N(Cc3ccc(Cl)cc3)C2)n1 (configuration not stated)	82%	2%	1	12%	-5
Cc1cc(N/N=C/c2ccccc2F)nc(NCc2ccccc2)n1	?	-1%	4	?	74
O=C(O)C1=C[C@@H](C2CC2)C[C@@H](OCc2ccc(CO)cc2)O1	75%	5%	1	22%	6
CCOc1ccccc1OCCCC(=O)Nc1sccc1C(N)=O	?	3%	7	12µM*	9
